Data on 39 compounds can be found in PubChem BioAssay (NCI).

“And” between values parts separate entries of the source, which are not always exact repeats. Identical values can stand only once. Compounds without any hit were thinned out: in the full panel of roughly 83,000, 20% have a hit.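 The test compound was applied at a single concentration to cells in 96-well plates for 48 hours, and percent growth was recorded.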 Unmarked numbers belong to inactive results. The source made the active and inactive calls. Rule for the calls: active = growth percent below 10; inactive = the rest.

The assay has as its system MDA-MB-468 breast. The assay is described as follows: NCI-60 one-dose screen, 48 h (100 = growth as untreated, 0 = no growth, -100 = all killed). To be noted: 10 µM unless noted.
`CS(=O)(=O)c1cccnn1`: the growth was 74%.

As for `O=C(Nc1ccc2c(c1)OCO2)C(=O)c1c[nH]c2cc(F)ccc12`, the growth is 74.5%.

On to `CC(C)(C)n1cc(-c2ccnc(NCCNS(=O)(=O)c3ccc(C(F)(F)F)cc3)c2)c(-c2cccc(O)c2)n1`, for which the growth was 36.8%.

Regarding `COc1ccc(/C=C2\Oc3cc(C)c(Cl)cc3C2=O)cc1OC`, the growth was 110%.

As to `COc1ccccc1/C=C/C=N/NC1=NC2C(S1)N(C)C(=O)N2C` (centres undefined), the growth is -5.34% (active).

For `COc1ccccc1/C=C/C=N/NC1=NC2C(S1)N(C)C(=O)N2c1ccccc1` (centres undefined), the growth is 38.5%.

`CNc1nc2ncc(-c3c(C)noc3C)cc2n1Cc1ccccc1`: the growth was 34.7%.

As for `C#CCOc1ccc(C2=NN(C)C3N=C(Cl)c4ncn(C)c4N23)cc1OCC#C` (centres undefined), the growth was 86.3%.

For the compound `COC(=O)C1=C(C(=O)OC)C23C=C(C)C1C2=C(C)C1(CC1)[C@@](C)(O)C3=O` (some centres undefined), the growth was -54.2% (active).

`C[C@@H]1CC[C@@H]2[C@@H]1[C@H](OC(=O)/C=C/c1ccccc1)[C@]1(c3ccccc3)C[C@@H](OC(=O)CO)[C@@]2(C)O1`: the growth is 87.5%.

Consider `COc1ccc2[nH]cc(-c3nc(-c4cn(C)c5c(Cl)nccc45)cs3)c2c1`, for which the growth was 18.1%.

For the compound `COc1cc(OC)cc(-c2ccc(-c3ccc(C(=N)N)o3)o2)c1`, the growth is 10.5%.

Regarding `O=C(O)c1ccc(P(=O)(O)O)c([N+](=O)[O-])c1`, the growth was 98.4%.

With `CCc1c(C)c2ccc(OCC(=O)N=Nc3c(O)[nH]c4ccccc34)c(C)c2oc1=O`, the growth was 18.9%.

Consider `Nc1nc(Cl)c2c(C(F)(F)F)cn(CC3CCNCC3)c2n1`, for which the growth is 26.8%.

For the compound `CCNCc1ccncc1`, the growth was 96.9%.

Take `CCOC(=O)c1c(C)nc2ccccc2c1/C=C/c1ccc(F)cc1`: the growth was -2.47% (active).

With `CC(C)CCN(CCC(C)C)CC(O)c1cc2c(c3ccccc13)CCCC2` (centres undefined), the growth is 54%.

As for `Fc1cc(C(F)(F)F)ccc1-c1cncnc1NC1CCCCCC1`, the growth is 82.4%.

For the compound `COc1ccc(S(=O)(=O)NCCCNc2nccc(-c3c(-c4cccc([N+](=O)[O-])c4)nc4sccn34)n2)cc1`, the growth was 16.2%.

As for `Cc1cc(=O)oc2cc(Oc3nc(-c4cccs4)cn4c(-c5cccs5)cnc34)ccc12`, the growth was 54.7%.

With `CN1CCN(Cc2ccc(NC(=O)c3cncc(C#Cc4cnc5ccc(O[C@H]6CCOC6)nn45)c3)cc2C(F)(F)F)CC1`, the growth was -59.7% (active).

With `CCCCCCNC(=O)Oc1ccc(/C(=C(/C)c2ccccc2)c2ccc(OCCN3CCCCCC3)cc2)cc1`, the growth is 9.72% (active).

As for `CC1CCCc2sc3nc(NNC(=O)c4cnccn4)n(-c4ccccc4)c(=O)c3c21` (centres undefined), the growth is -31.8% (active) and -42.9% (active).

For the compound `COc1cccc(-c2nc3occn3c2-c2ccnc(NCCNS(=O)(=O)c3cccc4ccccc34)n2)c1`, the growth was 98.1%.

As to `COc1ccc(-c2cn(-c3ccc(Cl)cc3)c(SCC(=O)c3ccc([N+](=O)[O-])cc3)n2)cc1`, the growth is 71.2%.

As to `COc1ccc(NC(=O)CCCCCCNC(=O)C(O)(O)C(F)(F)F)cc1`, the growth is 31.8%.

As to `COc1ccc(/C=C2/SC(=S)NC2=O)c(OC)c1OC`, the growth is 65.4%.

With `COc1ccc2oc(=O)cc(-c3c(C#N)c(N)n4nc(N)c(C#N)c4c3C#N)c2c1`, the growth is 94.7%.

Regarding `COC(=O)C1CCCN1C(=O)[C@@H]1CCCN1C(=O)[C@H](Cc1c[nH]c2ccccc12)NC(=S)Nc1cc(C(F)(F)F)cc(C(F)(F)F)c1` (some centres undefined), the growth is 44.3%.

Turning to `Clc1cccc(Cc2cn3cc(-c4ccccc4)nc3s2)c1`, the growth was 44.3%.

As for `CN(C)CCOc1cccc(NC2=C(Cl)C(=O)C(Nc3cccc(OCCN(C)C)c3)=C(Cl)C2=O)c1`, the growth was -47.1% (active).

`COc1ccc(-c2nc(-c3ccccc3)c(-c3ccccc3)[nH]2)cc1OC1CCCC1`: the growth was 40.4%.

Consider `Cc1oc2ccc(O)c(CN3CCCCCC3)c2c1C(=O)Nc1ccc(C(F)(F)F)cc1`, for which the growth was 5.74% (active).

For the compound `CS(=O)(=O)Nc1cncc(-c2ccc3ncnc(Nc4ccc(F)c(Cl)c4)c3c2)c1`, the growth is -30.3% (active).

As for `CCCCCCCCCCSC(=N)N`, the growth was -83.1% (active).

With `CC1=C2[C@@H](CC1)[C@]1(C)O[C@@](C(C)C)(C[C@H]1OC(=O)[C@H](C)O)[C@H]2OC(=O)/C=C/c1ccccc1`, the growth was 86.9%.

For `COc1ccc(N2C(=O)c3cc(OC)c(OC)cc3NC2SCc2ccccc2)cc1` (centres undefined), the growth is 108%.

As to `COc1cc2c(cc1I)-c1c(cc(OC)c(OC)c1OC)CC[C@@H]2NC(C)=O`, the growth was -6.02% (active).
